Publication PMC11006913
Substitutions are numbered along the chain they refer to.

Legend:
Experiment in all cases: PBM; 200 nM protein, PBS
Details in all cases: dsDNA, one strand shown
[1] = target: T1, PAX4 (Homo sapiens, UniProt O43316 9-242, R200K)
T1 sequence: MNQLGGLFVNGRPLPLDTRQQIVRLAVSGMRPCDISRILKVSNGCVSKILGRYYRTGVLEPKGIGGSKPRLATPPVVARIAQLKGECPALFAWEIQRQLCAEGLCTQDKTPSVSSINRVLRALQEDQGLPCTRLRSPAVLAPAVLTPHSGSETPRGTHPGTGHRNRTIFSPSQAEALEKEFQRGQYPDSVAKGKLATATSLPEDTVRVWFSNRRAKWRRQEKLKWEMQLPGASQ

[2] = target: T2, PAX4 (Homo sapiens, UniProt O43316 9-242)
T2 sequence: T1 sequence with K192R

[3] = target: T3, PAX4 (Homo sapiens, UniProt O43316 9-242, R200Q)
T3 sequence: T1 sequence with K192Q

[4] = target: T4, PAX4 (Homo sapiens, UniProt O43316 9-242, F177V)
T4 sequence: T1 sequence with F169V, K192R

[5] = target: T5, PAX4 (Homo sapiens, UniProt O43316 9-242, F177Y)
T5 sequence: T1 sequence with F169Y, K192R

[6] = target: T6, PAX4 (Homo sapiens, UniProt O43316 9-242, R227W)
T6 sequence: T1 sequence with K192R, R219W

[7] = target: VAX1 (Homo sapiens, UniProt Q5SQQ9 86-172)
[8] = target: VAX1 (Homo sapiens, UniProt Q5SQQ9 86-172, T142I)
[9] = target: VAX1 (Homo sapiens, UniProt Q5SQQ9 86-172, K157R)
Chain of VAX1 (Homo sapiens, UniProt Q5SQQ9 86-172, K157R) (Q5SQQ9 86-172 K157R): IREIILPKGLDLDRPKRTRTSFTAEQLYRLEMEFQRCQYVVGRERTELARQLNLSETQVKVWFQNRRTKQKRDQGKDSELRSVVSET

Chain of VAX1 (Homo sapiens, UniProt Q5SQQ9 86-172) (Q5SQQ9 86-172): as the sequence (Q5SQQ9 86-172 K157R) above, with R72K counted along it
Chain of VAX1 (Homo sapiens, UniProt Q5SQQ9 86-172, T142I) (Q5SQQ9 86-172 T142I): as the sequence (Q5SQQ9 86-172 K157R) above, with T57I, R72K counted along it

Row | Sequence | binding signal [1] | binding signal [2] | binding signal [3] | binding signal [4] | binding signal [5] | binding signal [6] | binding signal [7] | binding signal [8] | binding signal [9]
1 | CCGCGACC | 9.37 upbm affinity estimate (log intensity, higher = more binding, comparable within an allelic series) | 9.36 upbm affinity estimate (log intensity, higher = more binding, comparable within an allelic series) | 9.36 upbm affinity estimate (log intensity, higher = more binding, comparable within an allelic series) | 9.17 upbm affinity estimate (log intensity, higher = more binding, comparable within an allelic series) | 9.23 upbm affinity estimate (log intensity, higher = more binding, comparable within an allelic series) | 9.24 upbm affinity estimate (log intensity, higher = more binding, comparable within an allelic series) | – | – | –
2 | AGGCCGCC | 9.08 upbm affinity estimate (log intensity, higher = more binding, comparable within an allelic series) | 9.11 upbm affinity estimate (log intensity, higher = more binding, comparable within an allelic series) | 9.15 upbm affinity estimate (log intensity, higher = more binding, comparable within an allelic series) | 9.15 upbm affinity estimate (log intensity, higher = more binding, comparable within an allelic series) | 9.1 upbm affinity estimate (log intensity, higher = more binding, comparable within an allelic series) | 9.22 upbm affinity estimate (log intensity, higher = more binding, comparable within an allelic series) | – | – | –
3 | AGACAGCT | 9.26 upbm affinity estimate (log intensity, higher = more binding, comparable within an allelic series) | 9.25 upbm affinity estimate (log intensity, higher = more binding, comparable within an allelic series) | 9.61 upbm affinity estimate (log intensity, higher = more binding, comparable within an allelic series) | 9.5 upbm affinity estimate (log intensity, higher = more binding, comparable within an allelic series) | 9.46 upbm affinity estimate (log intensity, higher = more binding, comparable within an allelic series) | 9.5 upbm affinity estimate (log intensity, higher = more binding, comparable within an allelic series) | – | – | –
4 | CGGGCCAC | 9.16 upbm affinity estimate (log intensity, higher = more binding, comparable within an allelic series) | 9.26 upbm affinity estimate (log intensity, higher = more binding, comparable within an allelic series) | 9.31 upbm affinity estimate (log intensity, higher = more binding, comparable within an allelic series) | 9.28 upbm affinity estimate (log intensity, higher = more binding, comparable within an allelic series) | 9.41 upbm affinity estimate (log intensity, higher = more binding, comparable within an allelic series) | 9.3 upbm affinity estimate (log intensity, higher = more binding, comparable within an allelic series) | – | – | –
5 | ATGTATTA | 11.5 upbm affinity estimate (log intensity, higher = more binding, comparable within an allelic series) | 11.8 upbm affinity estimate (log intensity, higher = more binding, comparable within an allelic series) | 11.4 upbm affinity estimate (log intensity, higher = more binding, comparable within an allelic series) | 10.8 upbm affinity estimate (log intensity, higher = more binding, comparable within an allelic series) | 11 upbm affinity estimate (log intensity, higher = more binding, comparable within an allelic series) | 11 upbm affinity estimate (log intensity, higher = more binding, comparable within an allelic series) | – | – | –
6 | CAGGCAGG | 9.45 upbm affinity estimate (log intensity, higher = more binding, comparable within an allelic series) | 8.98 upbm affinity estimate (log intensity, higher = more binding, comparable within an allelic series) | 9.63 upbm affinity estimate (log intensity, higher = more binding, comparable within an allelic series) | 9.47 upbm affinity estimate (log intensity, higher = more binding, comparable within an allelic series) | 9.56 upbm affinity estimate (log intensity, higher = more binding, comparable within an allelic series) | 9.49 upbm affinity estimate (log intensity, higher = more binding, comparable within an allelic series) | 7.2 upbm affinity estimate (log intensity, higher = more binding, comparable within an allelic series) | 7.22 upbm affinity estimate (log intensity, higher = more binding, comparable within an allelic series) | 7 upbm affinity estimate (log intensity, higher = more binding, comparable within an allelic series)
7 | AAGCGCTT | 9.65 upbm affinity estimate (log intensity, higher = more binding, comparable within an allelic series) | 9.81 upbm affinity estimate (log intensity, higher = more binding, comparable within an allelic series) | 9.56 upbm affinity estimate (log intensity, higher = more binding, comparable within an allelic series) | 9.61 upbm affinity estimate (log intensity, higher = more binding, comparable within an allelic series) | 9.5 upbm affinity estimate (log intensity, higher = more binding, comparable within an allelic series) | 9.68 upbm affinity estimate (log intensity, higher = more binding, comparable within an allelic series) | – | – | –
8 | CGCGCGCC | 9.3 upbm affinity estimate (log intensity, higher = more binding, comparable within an allelic series) | 9.28 upbm affinity estimate (log intensity, higher = more binding, comparable within an allelic series) | 9.36 upbm affinity estimate (log intensity, higher = more binding, comparable within an allelic series) | 9.21 upbm affinity estimate (log intensity, higher = more binding, comparable within an allelic series) | 9.31 upbm affinity estimate (log intensity, higher = more binding, comparable within an allelic series) | 9.28 upbm affinity estimate (log intensity, higher = more binding, comparable within an allelic series) | – | – | –
9 | CATGTTAG | 10.7 upbm affinity estimate (log intensity, higher = more binding, comparable within an allelic series) | 10.8 upbm affinity estimate (log intensity, higher = more binding, comparable within an allelic series) | 10.7 upbm affinity estimate (log intensity, higher = more binding, comparable within an allelic series) | 10.1 upbm affinity estimate (log intensity, higher = more binding, comparable within an allelic series) | 10.2 upbm affinity estimate (log intensity, higher = more binding, comparable within an allelic series) | 10.3 upbm affinity estimate (log intensity, higher = more binding, comparable within an allelic series) | – | – | –
10 | GGCGCGAC | 9.13 upbm affinity estimate (log intensity, higher = more binding, comparable within an allelic series) | 9.13 upbm affinity estimate (log intensity, higher = more binding, comparable within an allelic series) | 9.1 upbm affinity estimate (log intensity, higher = more binding, comparable within an allelic series) | 9.14 upbm affinity estimate (log intensity, higher = more binding, comparable within an allelic series) | 9.06 upbm affinity estimate (log intensity, higher = more binding, comparable within an allelic series) | 9.21 upbm affinity estimate (log intensity, higher = more binding, comparable within an allelic series) | – | – | –
11 | GTGAATTA | 11.6 upbm affinity estimate (log intensity, higher = more binding, comparable within an allelic series) | 12.2 upbm affinity estimate (log intensity, higher = more binding, comparable within an allelic series) | 11.5 upbm affinity estimate (log intensity, higher = more binding, comparable within an allelic series) | 10.5 upbm affinity estimate (log intensity, higher = more binding, comparable within an allelic series) | 11 upbm affinity estimate (log intensity, higher = more binding, comparable within an allelic series) | 10.9 upbm affinity estimate (log intensity, higher = more binding, comparable within an allelic series) | – | – | –
12 | AGCGCCGC | 9.3 upbm affinity estimate (log intensity, higher = more binding, comparable within an allelic series) | 9.34 upbm affinity estimate (log intensity, higher = more binding, comparable within an allelic series) | 9.35 upbm affinity estimate (log intensity, higher = more binding, comparable within an allelic series) | 9.22 upbm affinity estimate (log intensity, higher = more binding, comparable within an allelic series) | 9.31 upbm affinity estimate (log intensity, higher = more binding, comparable within an allelic series) | 9.31 upbm affinity estimate (log intensity, higher = more binding, comparable within an allelic series) | – | – | –
13 | CCAAGTCC | 9.27 upbm affinity estimate (log intensity, higher = more binding, comparable within an allelic series) | 9.3 upbm affinity estimate (log intensity, higher = more binding, comparable within an allelic series) | 9.4 upbm affinity estimate (log intensity, higher = more binding, comparable within an allelic series) | 9.27 upbm affinity estimate (log intensity, higher = more binding, comparable within an allelic series) | 9.25 upbm affinity estimate (log intensity, higher = more binding, comparable within an allelic series) | 9.38 upbm affinity estimate (log intensity, higher = more binding, comparable within an allelic series) | – | – | –
14 | GCCAGAGC | 9.17 upbm affinity estimate (log intensity, higher = more binding, comparable within an allelic series) | 9.13 upbm affinity estimate (log intensity, higher = more binding, comparable within an allelic series) | 9.26 upbm affinity estimate (log intensity, higher = more binding, comparable within an allelic series) | 9.3 upbm affinity estimate (log intensity, higher = more binding, comparable within an allelic series) | 9.28 upbm affinity estimate (log intensity, higher = more binding, comparable within an allelic series) | 9.34 upbm affinity estimate (log intensity, higher = more binding, comparable within an allelic series) | – | – | –
15 | CGAATTAG | 11.9 upbm affinity estimate (log intensity, higher = more binding, comparable within an allelic series) | 12.5 upbm affinity estimate (log intensity, higher = more binding, comparable within an allelic series) | 12 upbm affinity estimate (log intensity, higher = more binding, comparable within an allelic series) | 10.3 upbm affinity estimate (log intensity, higher = more binding, comparable within an allelic series) | 11.1 upbm affinity estimate (log intensity, higher = more binding, comparable within an allelic series) | 10.9 upbm affinity estimate (log intensity, higher = more binding, comparable within an allelic series) | – | – | –
16 | GAATTAAC | 11.6 upbm affinity estimate (log intensity, higher = more binding, comparable within an allelic series) | 12.2 upbm affinity estimate (log intensity, higher = more binding, comparable within an allelic series) | 11.9 upbm affinity estimate (log intensity, higher = more binding, comparable within an allelic series) | 10.4 upbm affinity estimate (log intensity, higher = more binding, comparable within an allelic series) | 11 upbm affinity estimate (log intensity, higher = more binding, comparable within an allelic series) | 10.8 upbm affinity estimate (log intensity, higher = more binding, comparable within an allelic series) | – | – | –
